Source: PubChem BioAssay AID720525 (National Center for Advancing Translational Sciences (NCATS), 2013)
Results filed as inconclusive are left out. Entries that show only a call come without a potency. The source made the active and inactive calls. Calls follow the shape of the dose curve; as a rule, active = well fitted activation curve with a large enough effect; inconclusive = small, poorly fitted or top-dose-only effect; inactive = no such curve, though single readings can be large or run the other way.

Assay: qHTS Assay for NPC1 Promoter Activators: Hit Validation Using Firefly Luciferase Read-Out for Rab9
Settings: Huh7 Rab9 promoter firefly luciferase reporter, 24 h; series mostly up to 46.1 µM
From the text: Niemann Pick Type C (NPC) is a rare neurodegenerative lipidosis that is characterized by lipid storage in the endosomal/lysosomal system. Treatment modalities for this devastating disease are currently non-existent due to the severe obstacles associated with accessing the central nervous system with proteins or genes. The majority of mutations causing NPC disease are missense mutations that are distributed throughout the length of the NPC1 protein, with the most prevalent being the I1061T allele. Although NPC1 mutant proteins may be functional, they are typically trapped in the ER due to misfolding. […] We have developed and optimized a cell based renilla luciferase reporter assay in 1536 well format for the identification of up-regulators of the mutant Rab9 promoter. This assay presents data on the validation of hits from the primary screen, which used a firefly luciferase read-out. NIH Chemical Genomics Center [NCGC] NIH Molecular Libraries Probe Production centers Network [MLPCN] MLPCN Grant: MH089375 Assay Submitter (PI): Yiannis A. Ioannou
Huh7 cells stably expressing NPC promoter-luciferase will be seeded at 1,500 cells/well in 5 uL in 1,536-well white opaque plates with 23 nL/well of compound in DMSO solution. The assay plates will be incubated at 37 deg C for 24 hours, after which 3 uL/well BriteLite plus luciferase detection reagent mixture (Perkin Elmer) will be added. Luminescence signal will be measured in a ViewLux plate reader (Perkin Elmer) after a 10 minute incubation at the room temperature.

Structure (SMILES) | Potency
CC1CCCN(S(=O)(=O)c2ccc(C(=O)Nc3nnc(-c4ccncc4)o3)cc2)C1 (stereo not drawn) | inactive
O=C(CSc1nnc(-c2ccccc2)o1)Nc1ccccc1F | 0.112 µM (active)
Cc1ccc(NC(=O)NC(=O)c2ccccc2)cc1F | 0.445 µM (active)
CCOC(=O)c1ccc(NC(=O)Oc2cc(C)c(Cl)cc2C(C)C)cc1 | inactive
Cc1cccc(N2CCN(C(=S)c3ccccc3)CC2)c1 | inactive
CCc1cc2c(N=Nc3c(O)[nH]c4ccccc34)ncnc2s1 | inactive
O=C(CSc1nccn1Cc1ccco1)Nc1ccccc1F | inactive
COc1ccc(-c2csc(N(CCCN(C)C)C(=O)c3ccccc3C)n2)cc1 | inactive
N#CC/C(N)=N/NC(=O)CCCNc1ncc(C(F)(F)F)cc1Cl | 19.9 µM (active)
COc1ccc([N+](=O)[O-])cc1COc1ccc2c(-c3ccccc3)cc(=O)oc2c1 | inactive
Cc1ccc(NC(=O)COC(=O)C2C3CC4OC(=O)C2C4C3)cc1Cl (stereo not drawn) | inactive
O=C(NC(=S)Nc1ccc(CN2CCCCC2)cc1)c1cc2ccccc2o1 | inactive
CC(C)CC(=O)N1CCN(c2ccc(NC(=O)c3ccco3)cc2)CC1 | inactive
